Active and inactive are the calls of the source. How the source made its calls: active means hit-call score of the fitted dose curve at least 0.9, where 1 is the maximum; inactive means score below 0.9.
Tests used:
Conditions in all cases: mRNA level, 48 h; actives raise or lower the signal
[1] = read-out: ABC Transporter (ABCB1), ABCB1 (gene 5243); assay: LTEA_HepaRG_ABCB1: Life Technologies and Expression Analysis (LTEA) Assay for ABC Transporter (ABCB1) using HepaRG (AID 2283460)
Procedure, shortened: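 HepaRG cells exposed in duplicate for 48 h in serum-free induction medium to eight half-log concentrations up to 100 uM in 0.5% DMSO. ABCB1 mRNA quantified by qRT-PCR, normalised to ACTB, GAPDH and POLR2A; fitted bidirectionally versus DMSO.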

[2] = read-out: growth arrest and DNA damage 45 (GADD45B), GADD45B (gene 4616); assay: LTEA_HepaRG_GADD45B: Life Technologies and Expression Analysis (LTEA) Assay for growth arrest and DNA damage 45 (GADD45B) using HepaRG (AID 2283461)
Procedure, shortened: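 qRT-PCR read-out (Fluidigm TaqMan, housekeeping-normalized) of mRNA change in human HepaRG cells after 48 h chemical exposure; 8-point curve, top 100 uM, half-log steps, 0.5% DMSO vehicle; gain or loss fitted relative to DMSO baseline.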

[3] = read-out: ABC Transporter (ABCC3), ABCC3 (gene 8714); assay: LTEA_HepaRG_ABCC3: Life Technologies and Expression Analysis (LTEA) Assay for ABC Transporter (ABCC3) using HepaRG (AID 2283462)
Procedure, shortened: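 qRT-PCR read-out of ABCC3 transcript, normalized to three housekeeping genes (ACTB, GAPDH, POLR2A), after 48 h chemical exposure of human HepaRG cells. Eight half-log concentrations, highest 100 uM, in 0.5% DMSO; gain or loss fitted relative to DMSO baseline.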

[4] = read-out: ABC Transporter (ABCB11), ABCB11 (gene 8647); assay: LTEA_HepaRG_ABCB11: Life Technologies and Expression Analysis (LTEA) Assay for ABC Transporter (ABCB11) using HepaRG (AID 2283463)
Procedure, shortened: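 Differentiated human HepaRG cells in serum-free induction medium, dosed in duplicate for 48 h. Eight-point half-log series from 100 uM in 0.5% DMSO; ABCB11 mRNA by qRT-PCR, normalized to ACTB, GAPDH, POLR2A, fitted bidirectionally versus DMSO.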

[5] = read-out: ABC Transporter (ABCC2), ABCC2 (gene 1244); assay: LTEA_HepaRG_ABCC2: Life Technologies and Expression Analysis (LTEA) Assay for ABC Transporter (ABCC2) using HepaRG (AID 2283464)
Procedure, shortened: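 qRT-PCR (TaqMan, Fluidigm array) read-out of ABCC2 mRNA, normalized to three housekeeping genes. Differentiated HepaRG cells were treated 48 h in serum-free induction medium with 8-point half-log series from 100 uM in 0.5% DMSO; curves fitted bidirectionally relative to DMSO.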

[6] = read-out: Broad substrate specificity ATP-binding cassette transporter ABCG2 (Homo sapiens) (UniProt Q9UNQ0); assay: LTEA_HepaRG_ABCG2: Life Technologies and Expression Analysis (LTEA) Assay for ABC Transporter (ABCG2) using HepaRG (AID 2283465)
Procedure, shortened: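 Differentiated HepaRG cells were exposed for 48 h in serum-free induction medium to 8 half-log concentrations, top 100 uM, in 0.5% DMSO. ABCG2 mRNA was measured by qRT-PCR, normalized to ACTB, GAPDH and POLR2A, with bidirectional fitting versus DMSO.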

[7] = read-out: ATP-citrate lyase (ACLY), ACLY (gene 47); assay: LTEA_HepaRG_ACLY: Life Technologies and Expression Analysis (LTEA) Assay for ATP-citrate lyase (ACLY) using HepaRG (AID 2283466)
Procedure, shortened: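 Differentiated HepaRG cells exposed 48 h in serum-free induction medium to eight half-log concentrations up to 100 uM in 0.5% DMSO, duplicates. Transcript measured by Fluidigm TaqMan qRT-PCR, normalized to ACTB, GAPDH, POLR2A; bidirectional fit versus DMSO.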

[8] = read-out: Peroxisomal acyl-coenzyme A oxidase 1 (ACOX1) gene, ACOX1 (gene 51); assay: LTEA_HepaRG_ACOX1: Life Technologies and Expression Analysis (LTEA) Assay for Peroxisomal acyl-coenzyme A oxidase 1 (ACOX1) gene using HepaRG (AID 2283467)
Procedure, shortened: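 HepaRG cells, plated 48 h then switched to serum-free induction medium, were exposed in duplicate for 48 h to 8-point half-log concentrations up to 100 uM in 0.5% DMSO. ACOX1 mRNA was measured by qRT-PCR, normalized to ACTB/GAPDH/POLR2A, and fitted bidirectionally versus DMSO.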

[9] = read-out: Alkaline Phosphatase, Placental (ALPP) gene, ALPP (gene 250); assay: LTEA_HepaRG_ALPP: Life Technologies and Expression Analysis (LTEA) Assay for Alkaline Phosphatase, Placental (ALPP) gene using HepaRG (AID 2283468)
Procedure, shortened: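 qRT-PCR readout of ALPP mRNA (Fluidigm TaqMan), normalized to ACTB/GAPDH/POLR2A, after 48 h chemical exposure of HepaRG cells; 8-point half-log series, top 100 uM, 0.5% DMSO vehicle. Bidirectional curve fit versus DMSO baseline.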

[10] = read-out: Bcl-2 (BAD) gene, BAD (gene 572); assay: LTEA_HepaRG_BAD: Life Technologies and Expression Analysis (LTEA) Assay for Bcl-2 (BAD) gene using HepaRG (AID 2283469)
Procedure, shortened: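 Differentiated HepaRG cells were exposed in duplicate in 0.5% DMSO for 48 h to eight-point half-log concentrations up to 100 uM. BAD mRNA was measured by Fluidigm TaqMan qRT-PCR, normalized to ACTB, GAPDH and POLR2A, and fitted bidirectionally against DMSO.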

[11] = read-out: Bcl-2 (BAX) gene, BAX (gene 581); assay: LTEA_HepaRG_BAX: Life Technologies and Expression Analysis (LTEA) Assay for Bcl-2 (BAX) gene using HepaRG (AID 2283470)
Procedure, shortened: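 HepaRG (human liver), 48 h exposure, duplicate wells. 8-pt curve, half-log from 100 uM, 0.5% DMSO. BAX transcript by TaqMan qRT-PCR; ACTB/GAPDH/POLR2A normalization; gain or loss vs DMSO baseline.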

[12] = read-out: adenosine kinase (ADK) gene, ADK (gene 132); assay: LTEA_HepaRG_ADK: Life Technologies and Expression Analysis (LTEA) Assay for adenosine kinase (ADK) gene using HepaRG (AID 2283471)
Procedure, shortened: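 Read-out is ADK transcript level measured by qRT-PCR and normalised to three housekeeping genes. Cells are human HepaRG, dosed for 48 h at up to 100 uM in 0.5% DMSO. Gain or loss of signal is fitted against DMSO controls.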

BCL2L11 (gene 10018) = assay: LTEA_HepaRG_BCL2L11: Life Technologies and Expression Analysis (LTEA) Assay for Bcl-2 (BCL2L11) gene using HepaRG (AID 2283473)
Procedure, shortened: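 HepaRG, 48 h exposure, 8-pt half-log series from 100 uM in 0.5% DMSO, duplicates; qRT-PCR (Fluidigm TaqMan) for BCL2L11, housekeeping-normalized; bidirectional curve fit relative to DMSO baseline.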

[13] = read-out: Apolipoprotein A-V (APOA5) gene, APOA5 (gene 116519); assay: LTEA_HepaRG_APOA5: Life Technologies and Expression Analysis (LTEA) Assay for Apolipoprotein A-V (APOA5) gene using HepaRG (AID 2283474)
Procedure, shortened: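 HepaRG, 48 h chemical exposure in serum-free induction medium, 8-pt half-log series (top 100 uM), 0.5% DMSO vehicle, duplicates. Readout: APOA5 mRNA by qRT-PCR, housekeeping-normalized; bidirectional fit vs DMSO baseline.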

[14] = read-out: Apoptosis regulator Bcl-2 (Homo sapiens) (UniProt P10415); assay: LTEA_HepaRG_BCL2: Life Technologies and Expression Analysis (LTEA) Assay for Bcl-2 gene using HepaRG (AID 2283475)
Procedure, shortened: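 HepaRG, plated 48 h then switched to serum-free induction medium; dosed 48 h, 8 conc. (max 100 uM, half-log steps), duplicate, 0.5% DMSO. Lysis in RLT, RNA isolated, TaqMan qRT-PCR for BCL2; ACTB/GAPDH/POLR2A normalisation; bidirectional fit vs DMSO.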

[15] = read-out: Bcl-2 (BID) gene, BID (gene 637); assay: LTEA_HepaRG_BID: Life Technologies and Expression Analysis (LTEA) Assay for Bcl-2 (BID) gene using HepaRG (AID 2283476)
Procedure, shortened: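 Transcript levels of BID, measured by qRT-PCR and normalized to three housekeeping genes, were fitted bidirectionally against DMSO controls. Cells were HepaRG, dosed 48 h at up to 100 uM.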

Caspase-3 (Homo sapiens) = Caspase-3 (Homo sapiens) (UniProt P42574); assay: LTEA_HepaRG_CASP3: Life Technologies and Expression Analysis (LTEA) Assay for cysteine-aspartic acid protease (CASP3) using HepaRG (AID 2283477)
Chain of Caspase-3 (Homo sapiens) (P42574 whole entry, looked up): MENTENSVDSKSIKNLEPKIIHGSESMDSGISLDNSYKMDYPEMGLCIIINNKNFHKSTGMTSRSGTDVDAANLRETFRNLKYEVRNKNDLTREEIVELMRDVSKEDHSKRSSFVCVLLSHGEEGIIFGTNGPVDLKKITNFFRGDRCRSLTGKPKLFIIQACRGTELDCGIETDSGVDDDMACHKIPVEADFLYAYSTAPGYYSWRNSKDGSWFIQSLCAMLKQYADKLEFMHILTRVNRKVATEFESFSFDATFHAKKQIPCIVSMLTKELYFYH
Procedure, shortened: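 HepaRG, 48 h exposure, 8 conc. (top 100 uM, half-log steps, duplicate), 0.5% DMSO vehicle; qRT-PCR of CASP3 transcript, housekeeping-normalised (ACTB/GAPDH/POLR2A); bidirectional curve fit vs DMSO baseline.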

[16] = read-out: Cytochrome P450 (CYP24A1), CYP24A1 (gene 1591); assay: LTEA_HepaRG_CYP24A1: Life Technologies and Expression Analysis (LTEA) Assay for Cytochrome P450 (CYP24A1) using HepaRG (AID 2283478)
Procedure, shortened: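 qRT-PCR read-out: CYP24A1 transcript levels normalized to three housekeeping genes, bidirectional curve fits against 0.5% DMSO baseline. Human HepaRG cells treated 48 h with chemicals at eight concentrations from 100 uM in half-log steps.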

[17] = read-out: Alpha-fetoprotein (AFP) gene, AFP (gene 174); assay: LTEA_HepaRG_AFP: Life Technologies and Expression Analysis (LTEA) Assay for Alpha-fetoprotein (AFP) gene using HepaRG (AID 2283472)
Procedure, shortened: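 HepaRG, single lot; 48 h post-plating -> serum-free induction medium; cpd 8-pt, 100 uM top, half-log, 0.5% DMSO, duplicate, 48 h. RNA -> qRT-PCR AFP, norm ACTB/GAPDH/POLR2A. Bidirectional fit vs DMSO.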

[18] = read-out: Cytochrome P450 (CYP1A2), CYP1A2 (gene 1544); assay: LTEA_HepaRG_CYP1A2: Life Technologies and Expression Analysis (LTEA) Assay for Cytochrome P450 (CYP1A2) using HepaRG (AID 2283479)
Procedure, shortened: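 HepaRG, 48 h exposure, top 100 uM, half-log 8-pt, 0.5% DMSO vehicle, duplicates. Readout: TaqMan qRT-PCR of CYP1A2 mRNA, housekeeping-normalized (ACTB/GAPDH/POLR2A). Gain/loss fit relative to DMSO baseline.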

Measured: AC50

Chain of Broad substrate specificity ATP-binding cassette transporter ABCG2 (Homo sapiens) (Q9UNQ0 whole entry, looked up): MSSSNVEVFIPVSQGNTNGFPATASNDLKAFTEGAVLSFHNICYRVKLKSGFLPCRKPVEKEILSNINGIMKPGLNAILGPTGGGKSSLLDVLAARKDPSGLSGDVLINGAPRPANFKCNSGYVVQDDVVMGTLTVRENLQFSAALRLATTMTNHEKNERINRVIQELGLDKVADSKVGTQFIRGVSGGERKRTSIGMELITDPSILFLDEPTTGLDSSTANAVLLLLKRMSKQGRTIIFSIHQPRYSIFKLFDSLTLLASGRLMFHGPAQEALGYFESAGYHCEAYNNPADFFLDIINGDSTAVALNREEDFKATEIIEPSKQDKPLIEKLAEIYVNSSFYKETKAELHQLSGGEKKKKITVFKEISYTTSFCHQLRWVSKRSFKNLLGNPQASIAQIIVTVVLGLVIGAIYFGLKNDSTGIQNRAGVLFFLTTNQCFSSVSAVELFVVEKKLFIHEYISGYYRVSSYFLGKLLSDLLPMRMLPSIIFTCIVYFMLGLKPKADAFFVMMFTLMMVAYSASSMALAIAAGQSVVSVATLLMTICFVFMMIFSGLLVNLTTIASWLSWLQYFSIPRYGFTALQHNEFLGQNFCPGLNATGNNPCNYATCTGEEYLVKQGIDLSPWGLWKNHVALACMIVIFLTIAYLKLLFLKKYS
Chain of Apoptosis regulator Bcl-2 (Homo sapiens) (P10415 whole entry, looked up): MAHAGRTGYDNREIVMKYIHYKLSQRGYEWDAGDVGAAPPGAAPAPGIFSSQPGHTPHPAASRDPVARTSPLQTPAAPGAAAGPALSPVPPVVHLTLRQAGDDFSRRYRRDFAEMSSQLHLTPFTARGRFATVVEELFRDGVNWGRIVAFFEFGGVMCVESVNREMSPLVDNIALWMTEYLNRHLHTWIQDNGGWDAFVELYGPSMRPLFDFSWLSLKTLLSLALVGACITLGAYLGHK

O=C(Nc1ccccc1)c1ccccc1I
active: [2] 17.1 µM | [4] 23.3 µM | [6] 11.7 µM
not listed: [17] | [18]
inactive: all other assays above

COc1cc(C=O)cc2c1[C@H](COC(N)=O)[C@]1(OC(C)=O)ON2C[C@H]2[C@@H]1N2C(C)=O
inactive: [5] | [6] | [7] | [11] | [14] | [15] | Caspase-3 (Homo sapiens) | [16] | [18]
active: [1] 24.3 µM | [2] 92.3 µM | [3] 9.99 µM | [4] 0.38 µM | [8] 94.2 µM | [10] 89.3 µM | [12] 24.6 µM | [17] 0.95 µM | BCL2L11 (gene 10018) 1.29 µM | [13] 0.316 µM

CCC(C)c1ccc(O)cc1 (stereo not drawn)
not listed: [18]
inactive: all other assays above

Brc1ccc(Oc2ccccc2)cc1
not listed: [12] | [17] | [18]
inactive: all other assays above

CCOc1cccc(C2(N3CCN(c4ccccc4)CC3)CCC(C)CC2)c1 (stereo not drawn)
not listed: [18]
inactive: all other assays above

CC(C)COC(=O)c1ccccc1C(=O)OCC(C)C
active: [18] 32.5 µM
not listed: [17]
inactive: all other assays above

Nc1ccc(Cl)cc1N
active: [1] 19.6 µM | [2] 13.3 µM | [3] 35.8 µM | [4] 19 µM | [5] 37.3 µM | [8] 27 µM | [11] 13.2 µM | [17] 22.5 µM | BCL2L11 (gene 10018) 18.9 µM | [13] 16.2 µM | [14] 28.8 µM
inactive: [6] | [7] | [9] | [10] | [15] | Caspase-3 (Homo sapiens) | [16]

c1ccc(C2CO2)cc1 (stereo not drawn)
not listed: [9]
inactive: all other assays above

ClC1=C(Cl)C2(Cl)C3C(Cl)C=CC3C1(Cl)C2(Cl)Cl (stereo not drawn)
active: [1] 1.45 µM | [4] 41.6 µM | [5] 11.4 µM | [6] 8.6 µM | [17] 22.7 µM
not listed: [12] | [18]
inactive: all other assays above

Clc1ccc(C(c2ccc(Cl)cc2)C(Cl)Cl)cc1
active: [1] 31.6 µM | [4] 81.8 µM | [5] 19.3 µM | [9] 50 µM | [13] 60.5 µM
not listed: [17]
inactive: all other assays above

COC(=O)c1ccccc1N
not listed: [9] | [18]
inactive: all other assays above

C[C@]12C=CC3=C4CCC(=O)C=C4CC[C@H]3[C@@H]1CC[C@@H]2O
active: [4] 27.3 µM | [12] 68.2 µM | [17] 50 µM | [14] 14.8 µM
not listed: [9] | [16]
inactive: all other assays above

CC(C)(O)c1cnn2c(-c3ccc(F)c(-c4c(F)cccc4C#N)c3)cnc2n1
active: [1] 0.438 µM | [4] 13.1 µM | [5] 0.304 µM | [8] 0.00316 µM | [17] 12.7 µM
not listed: [9] | [18]
inactive: all other assays above

c1ccc2c(c1)oc1ccccc12
active: [18] 50 µM
not listed: [9]
inactive: all other assays above

Reference: PubChem BioAssay (EPA / NIEHS)
